From PubChem BioAssay
Hits are enriched below; roughly 1.5% of the tested compounds scored in any of these assays.
ugtP null kill = growth inhibition of S. aureus ugtP deletion strain | S. aureus RN4220 ugtP deletion, OD600 growth, 16 h | growth inhibition, % (concentration not given with the values) | 0.54% of 330,000 active | AID 1259309; in the data active = growth inhibition above about 68%
PriA SSB inh = K. pneumoniae PriA-SSBct interaction inhibition. AlphaScreen SSBct-PriA binding, biotinylated peptide. inhibition, % at 33 µM. 0.6% of 430,000 active. AID 1272365; in the data active = inhibition mostly above about 37%, no sharp cut-off; inactive = mostly below about 20%
RN4220 kill = S. aureus RN4220 growth inhibition; OD600, 16 h; inhibition, % (test concentration not listed); 0.33% of 330,000 active; AID 1259311; in the data active = inhibition above about 85%
VHR inh abs = inhibitors of human VHR1 phosphatase (DUSP3); P51452; recombinant VHR phosphatase, pNPP absorbance; inhibition, % at 13.3 µM; 0.52% of 290,000 active; AID 1654; in the data active = inhibition above about 50%
Target sequence (P51452 whole entry, looked up): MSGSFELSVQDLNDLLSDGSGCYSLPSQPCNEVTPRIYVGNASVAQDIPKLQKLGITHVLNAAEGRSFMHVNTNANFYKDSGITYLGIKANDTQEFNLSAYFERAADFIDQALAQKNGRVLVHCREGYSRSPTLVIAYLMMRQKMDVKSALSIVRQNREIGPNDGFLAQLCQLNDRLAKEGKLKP
CCHFV vOTU inh = CCHFV vOTU protease inhibition; Pep-AMC fluorescence; inhibition, % at 11.5 µM; 0.55% of 370,000 active; in the data active = inhibition above about 30%
Numbers stand for hits; n = inactive; x = no result shown; + = active, no number; ! = not active in a repeat.

SMILES	ugtP null kill	PriA SSB inh	RN4220 kill	VHR inh abs	CCHFV vOTU inh
O=C(NCCC(O)c1ccc2c(c1)OCO2)c1ccc(Cl)s1 (centres undefined)	x	37	x	x	x
COc1ccc(NS(=O)(=O)c2cccc(C)c2)cc1	x	n	x	x	x
COc1ccc(NC(=O)C(=O)NCC2CCN(C(C)C)CC2)cc1Cl	x	n	x	x	x
O=S(=O)(Nc1ccc(C(F)(F)F)cc1)c1cnc[nH]1	n	n	n	n	n
Cc1cc(OC2CCN(S(=O)(=O)c3ccc(Cl)s3)C2)cc(=O)n1C (centres undefined)	x	n	x	x	x
COc1ccc(OC)c2sc(N3CCN(C(=O)c4ccc5c(c4)CCCC5)CC3)nc12	x	29	x	x	x
Nc1ccc(C(=O)O)cc1[N+](=O)[O-]	n	n	n	n	n
Cc1ccc(C)c2sc(N3CCN(C(=O)C4CCN(S(C)(=O)=O)CC4)CC3)nc12	x	n	x	x	x
COc1ccccc1C(=O)Nc1ccc2c(c1)N(S(=O)(=O)c1ccc(C)cc1)CCC2	x	n	x	x	x
c1ccc(C2=Nc3c(ccc4ccccc34)C(c3ccncc3)=NN2)cc1	n	47	n	n	n
O=C(Cc1nnc(NC(=O)Nc2ccccc2)s1)NCc1ccccc1	x	n	x	58	n
COC(=O)c1ccc(-c2ccco2)n1Cc1cccc(C)c1	94	n	n	n	n
CN(C)c1cccc(C(=O)NCCCS(=O)(=O)N2CCN(c3ccc(F)cc3)CC2)c1	x	n	x	x	x
O=C(O)C1CCC(CNCc2ccncc2)CC1 (centres undefined)	n	n	n	n	n
O=C(Nc1cc(Cl)cc(Cl)c1)Nc1cnccn1	100	n	100	n	n
N#Cc1nc(Cc2ccccc2)oc1N1CCC(Cc2ccccc2)CC1	n	50.4	n	n	n
CNC(=O)c1c2c(nc3ccc(Br)cc13)CCCC2	82.6	n	n	n	n
Cc1nc(SCC(=O)c2cccc(Cl)c2)nc2c1CCCC2	x	n	x	x	x
CCN1C(=O)CSC1=NC1C2CC3CC(C2)CC1C3 (centres undefined)	91	n	n	n	n
COC(=O)c1sccc1NC(=O)COc1ccc(F)cc1Cl	n	n	n	57	n
COc1ccc(C(=O)C(C#N)=NNc2cccc([N+](=O)[O-])c2)cc1	87.4	n	85.8	x	x
Cc1ccc(Cl)c2sc(NC(=O)c3nc4ccccc4s3)nc12	x	n	x	x	x
Cc1ccccc1S(=O)(=O)N1[C@@H](c2ccccc2)C(C(=O)O)=CC[C@H]1c1ccc(Cl)cc1	x	n	x	x	n
CCC1CCCCN1CCCNC(=O)c1ccc2nc(N3CCC(C)CC3)sc2c1 (centres undefined)	n	n	n	51.3	n
Cc1ccc(NCCN(C)C)c2c(=O)c3cc(O)ccc3sc12	x	62	x	x	n
SMILES	ugtP null kill	PriA SSB inh	RN4220 kill	VHR inh abs	CCHFV vOTU inh
CC(=O)N1CCc2c(sc(NC(=O)c3ccc(-c4ccccc4)cc3)c2C#N)C1	x	n	x	x	x
CC1(C)Cc2cccc(OCC(=O)NCCn3nc(-c4cccs4)n(C4CC4)c3=O)c2O1	x	n	x	x	x
O=C(/C=C/c1ccc(Br)o1)/C=C/c1ccc(Br)o1	x	39	x	x	x
Cc1ccc(C)c2[nH]c(=O)c(CCNC(=S)Nc3ccc(OC(F)F)cc3)cc12	x	n	x	x	x
Cc1ccc2nc(N3CCN(CCO)CC3)nc(-c3ccccc3)c2c1	n	38!	n	n	n
Cc1ccc([C@@H]2CC=C(C(=O)O)[C@H](c3ccc(Cl)cc3)N2S(=O)(=O)c2ccc(C)cc2)cc1	x	n	x	x	n
O=S(=O)(NCCOc1ccc(-c2ccco2)nn1)c1ccc2ccccc2c1	x	n	x	x	x
Cc1ccc(Oc2nnc(-c3ccccc3)c3ccccc23)cc1	90	n	n	n	n
CC(C)COc1ccc(-c2nn(-c3ccccc3)cc2/C=C2/SC(=S)N(CC(=O)O)C2=O)cc1	n	n	98.3	n	n
COc1ccc(C(=O)NNS(=O)(=O)c2ccccc2)cc1	n	n	n	n	n
COc1ccccc1N1COc2ccc3c(=O)c(-c4ccccc4)coc3c2C1	x	32	x	x	x
CCCCCCCCNC(=O)/C(C#N)=C/c1ccccc1[N+](=O)[O-]	91	n	n	n	n
Cc1cc(C(=O)Nc2cc(Br)ccc2O)on1	n	n	n	53	n
CCOC(=O)c1cc2c(ccn2C)n1Cc1cc(C)ccc1C	n	41	n	n	n
COc1cccc(CNC(=O)CC2CSc3nc4c(c(=O)n32)CCCC4)c1 (centres undefined)	x	n	x	x	x
Cc1csc(NC(=O)CSc2ccc(-c3ccccn3)nn2)n1	n	63	n	n	n
COC1=C(Nc2ccc(OC)cc2)C(=O)C(OC)=C(Nc2ccc(OC)cc2)C1=O	n	n	n	x	n
COc1ccc(-c2noc(-c3ccccc3-c3ccccc3)n2)cc1	88.3	n	n	n	n
COc1ccccc1NC(=O)c1sc(=S)n(-c2cc(C)ccc2C)c1N	x	48	x	x	x
CC(C)Sc1cc(N2CCOCC2)nc(-c2ccccc2)n1	98	n	n	n	n
COc1ccc(-c2sc3ccccc3c2C#Cc2cncn2C)cc1	97.1	n	n	x	n
COc1ncc(NC(=O)Cc2ccc(F)cc2)cn1	x	n	x	x	x
COc1ccccc1-c1sc2cc3c(cc2c1C#Cc1cncn1C)OCO3	90.4	n	n	x	n
Cn1c(O)c(N=NC(=O)CNC(=O)c2ccccc2)c2ccccc21	n	n	n	53.3	n
CCOc1ccc(C(=O)C(CN2CCOCC2)c2ccccc2)cc1 (centres undefined)	n	n	n	n	n
SMILES	ugtP null kill	PriA SSB inh	RN4220 kill	VHR inh abs	CCHFV vOTU inh
COc1cccc(C(=O)NCc2nn(C3CCCC3)c3c2CCCC3)c1OC	x	n	x	x	x
O=c1c2ccccc2nc(/C=C/c2ccc([N+](=O)[O-])cc2)n1CCCO	n	n	n	n	n
Cc1ccc(NC(=O)c2ccccc2NC(=O)C2COc3ccccc3O2)c(C(=O)c2ccccc2)c1 (centres undefined)	x	61.0	x	x	x
CC(=O)Nc1cc2c3c(c1)CCN3C(=O)CC2	n	n	n	56	n
N#CCCN1CCCc2cc(N=Nc3ccc(C(F)(F)F)cc3)ccc21	n	45	n	n	n
COc1cc(/C=N\NC(=O)C2(O)c3ccccc3-c3ccccc32)ccc1O	x	n	x	x	x
COc1ccc(C(=O)NC(=S)Nc2ccccc2N2CCCCC2)cc1[N+](=O)[O-]	94.2	n	n	n	n
COC(=O)c1ccc(NC(=O)CSc2cc(-n3nc(C)cc3C)ncn2)cc1	x	n	x	x	x
O=S(=O)(O)c1cc(O)c(N=Nc2ccc(O)cc2O)c2ccccc12	n	87	n	x	n
CCN1/C(=C/C=C/c2oc3ccc4ccccc4c3[n+]2CC)Oc2ccc3ccccc3c21	99	n	98	n	x
Cc1c(C(=O)N2CCC(Oc3ccc(C(F)(F)F)cn3)CC2)cnn1-c1ccccc1	x	n	x	x	x
CCN1C(=O)Cc2cc(NC(=O)Cc3ccc(OC)cc3)ccc21	x	n	x	x	x
CCc1ccc(C(C(=O)NC2CCCCC2)N(C(=O)c2ccccn2)c2cccnc2)cc1 (centres undefined)	n	x	n	n	x
COC(=O)c1ccc(C(=O)NC[C@@](C)(O)Cc2ccco2)cc1	x	n	x	x	x
O=C(Nc1ccccc1)C(Cl)C(=O)c1ccccc1 (centres undefined)	91.6	n	n	n	n
CCOC(=O)c1sc2nc(NC(=O)CCc3ccccc3)sc2c1C	x	n	x	x	x
CS(=O)(=O)CCC(C(=O)Nc1ccc2c(c1)OCO2)N1Cc2ccccc2C1=O (centres undefined)	n	n	n	57	n
COC(=O)C1CC(Oc2ccccc2F)CN1C(=O)NC(C)(C)C (centres undefined)	x	n	x	x	x
O=C(N/N=C/c1cccc2cccnc12)c1ccncc1	x	+	x	x	x
O=C(Cc1ccccc1Cl)Nc1cc(-n2cccn2)ncn1	x	n	x	x	x
O=C(c1ccccc1)c1ccc(OC(=O)c2ccc(Br)o2)cc1	x	n	x	x	x
